Compounds with a hit are over-represented: about 3.5% of the library has one in this group of screens.
SKN-1 inh: suppressors of acrylamide-induced Pgst-4::GFP reporter in worms, primary screen, SKN-1 inhibitor project, whole organism, uHTS, GFP/RFP fluorescence ratio, strain VP596; inhibition, % at 21.8 µM; hit rate 0.49% among 360,000; C. elegans VP596 Pgst-4::GFP/RFP ratio, 24 h;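 active = interference check ratio from 0.5 to 1.5 plus GFP to RFP signal ratio inhibition reaching or exceeding a fixed threshold, cut at about 30% in these data, passing the limit was not always enough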
M1 PAM: human M1 muscarinic receptor positive allosteric modulators, primary screen, CHO-K1 cells, Fluo-8 calcium fluorescence, 1536-well. Muscarinic acetylcholine receptor M1 (Homo sapiens), P11229. CHO-K1 hM1, ACh EC20; 0% = ACh EC20, 100% = maximal ACh. activation, % at 3 µM. hit rate 0.088% among 360,000. AID 588819, 2011; in the data active = activation above about 19%, passing the limit was not always enough
CHRM1 antagonist: human M1 muscarinic receptor antagonists, primary screen, CHO-K1 cells, Fluo-8 calcium fluorescence, 1536-well. Muscarinic acetylcholine receptor M1 (Homo sapiens), P11229. CHO-K1 hM1, ACh EC80 antagonist. inhibition, % at 3 µM. hit rate 1.3% among 360,000;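 active = percent inhibition above its own plate's cutoff, namely the mean of that plate's compound wells plus 3 SD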;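 also: peak over basal fluorescence ratio during 140 s after agonist addition; 0% = ACh EC80 plus DMSO and 100% = DMSO alone without agonist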
M1 ag: human M1 muscarinic receptor agonists, primary screen, Fluo-8 calcium fluorescence, CHO-K1 cells, HTS | CHO-K1 hM1, agonist mode; 0% DMSO, 100% acetylcholine EC100 | activation, % at 3 µM | hit rate 0.33% among 360,000 | AID 588814, 2011;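 active = activation above the run's mean compound activation plus 3 SD, cut at about 16% in these data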;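 also: peak over basal fluorescence ratio within a 140 s kinetic read after compound addition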
ATG4B inh: ATG4B protease inhibitors, primary screen, biochemical, fluorescence, uHTS | ATG4B cleavage of LC3-PLA2, NBD-HPC fluorescence, 1 h | inhibition, % at 8.33 µM | hit rate 0.51% among 340,000; in the data active = inhibition above about 40%
Target sequence (Q9Y4P1 whole entry, looked up): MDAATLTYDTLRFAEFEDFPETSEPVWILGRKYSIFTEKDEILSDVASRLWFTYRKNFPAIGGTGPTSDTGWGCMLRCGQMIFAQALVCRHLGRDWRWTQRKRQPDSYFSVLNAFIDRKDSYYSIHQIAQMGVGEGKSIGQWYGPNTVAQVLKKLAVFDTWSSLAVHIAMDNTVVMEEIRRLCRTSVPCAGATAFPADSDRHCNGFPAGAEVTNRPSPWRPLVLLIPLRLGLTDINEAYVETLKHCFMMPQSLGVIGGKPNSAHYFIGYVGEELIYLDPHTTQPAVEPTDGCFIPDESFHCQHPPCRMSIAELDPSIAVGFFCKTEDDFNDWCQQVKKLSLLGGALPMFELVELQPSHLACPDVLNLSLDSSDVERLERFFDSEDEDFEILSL
Myeloid diff 2: induction of myeloid progenitor differentiation, primary screen, cell-based, flow cytometry, MLPCN library. ER-HoxA9 myeloid progenitors, lysozyme-GFP differentiation. calls only at 10 µM. hit rate 1% among 360,000. AID 624256, 2012;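 active = normalized GFP-positive differentiation at or above the plate's own cutoff, the solvent-only control mean plus 3 SD; inconclusive = no clear call, values can overlap the other calls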;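 also: cells exposed to compound for four days before flow analysis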
* = called active by the depositor; i = inactive; ? = inconclusive; nt = no result shown; + = active, no number.

SMILES | SKN-1 inh | M1 PAM | CHRM1 antagonist | M1 ag | ATG4B inh | Myeloid diff 2
CC(OC(=O)c1ccccc1C(=O)O)c1ccccc1 (stereo not drawn) | 11 | -2 | -3 | -3 | -2 | i
CC(=O)c1c(C)n(CC(=O)NCc2ccco2)c2ccccc12 | -4 | -9 | 35* | -3 | -7 | i
CCOC(=O)c1sc2nc(C)nc(SCC(=O)N(CC)C3CCS(=O)(=O)C3)c2c1C (stereo not drawn) | 7 | 9 | -7 | -4 | 6 | i
CN1C[C@@H]2[C@@H]3C(=O)N(Cc4ccccc4)C(=O)[C@@H]3[C@](Cc3ccccc3)(C1=O)N2C(=O)c1ccccc1 | -17 | -3 | 9 | -4 | -4 | i
O=C(Nc1nnc(SCc2c(Cl)cccc2Cl)s1)C1CC(=O)N(c2ccc3c(c2)OCCO3)C1 (stereo not drawn) | 5 | 2 | 33* | -5 | 5 | i
CC(=O)N1CCCc2ccc(NS(=O)(=O)c3ccc(C)c(C)c3)cc21 | -10 | -3 | 6 | 0 | 4 | +
Cc1ccccc1OCC(=O)Nc1ccc(N2CCN(C)CC2)c(Cl)c1 | -11 | -32 | 45* | -13 | -9 | i
Cc1c(N2C(=O)/C(=C\C3CC=CCC3)SC2=S)c(=O)n(-c2ccccc2)n1C (stereo not drawn) | -11 | -26 | 62* | -8 | -2 | i
Cc1ccc(/C=C2\SC(=S)N(/N=C/c3cc([N+](=O)[O-])ccc3O)C2=O)o1 | -11 | -3 | 2 | -4 | 47* | i
O=C(Cn1c(C(F)(F)F)nc2ccccc21)c1ccc(F)cc1 | 35* | -8 | -9 | -3 | 9 | i
CCN(CC)CCN1c2ccccc2Sc2ccc3ccccc3c21 | -5 | -26 | 95* | -9 | 1 | i
Cc1cc(C)n2nc(CNS(=O)(=O)c3ccc(C(C)(C)C)cc3)nc2n1 | 5 | 7 | -11 | -3 | nt | i
COc1ccc(N2C(=O)CCC(C(=O)NCCN3CCOCC3)C2c2ccc(OC)c(OC)c2)cc1 (stereo not drawn) | -28 | -4 | 22* | -2 | -7 | i
COc1ccc(C(=O)NN/C(=N/S(=O)(=O)c2ccc(C)cc2)c2ccccc2)cc1 | 37* | 5 | -5 | -1 | -7 | i
COc1cc(F)ccc1-c1csc(C(C)(O)c2ccc(F)c(F)c2)n1 (stereo not drawn) | 7 | -4 | 6 | -5 | nt | i
CCOc1ccc(-c2nnc(-c3cccs3)o2)cc1 | 70* | 7 | -9 | -4 | -21 | i
O=C(/C=C/c1ccccc1)NC(=S)NNC(=O)c1cnccn1 | 18 | 13 | -19 | -1 | -3 | i
O=C(Cc1ccc(NC(=O)C2CCN(C(=O)c3ccccc3)CC2)cc1)Nc1cccc(C(=O)N2CCCC2)c1 | 9 | 4 | -1 | -6 | 0 | i
Cc1nc(C)c(C(=O)O)s1 | -1 | 1 | 0 | -2 | -5 | i
Cc1ncc([N+](=O)[O-])n1Cc1ccc(Cl)cc1 | -9 | 5 | -11 | -5 | 4 | i
Cc1cccc([C@@H]2[C@@H]3C(=O)N(Cc4ccccc4)C(=O)[C@@H]3[C@]3(Cc4ccc(Cl)cc4)C(=O)N(c4cccc(Br)c4)C(=O)N23)c1 | -11 | -4 | 3 | -5 | -2 | +
CCCn1c(SCC(=O)N2CCCc3ccccc32)nc2c1c(=O)n(C)c(=O)n2C | -20 | 4 | -6 | -3 | -1 | i
CC(C)C(=O)N1CCN(c2ccc(NC(=O)COc3ccccc3[N+](=O)[O-])cc2)CC1 | 16 | -26 | 37* | 4 | 0 | i
COc1ccc(CNCCC(c2ccc(OC)cc2)c2ccccc2OC)cc1 (stereo not drawn) | 38* | 6 | -2 | -3 | 4 | i
O=C(C[C@@H]1C/C=C\C[C@H](Cc2ccc(F)cc2)C(=O)OC[C@H]2CCCN2C1=O)N[C@H](CO)Cc1ccccc1 | 16 | -4 | 5 | -7 | -10 | i
CN(CC(=O)Nc1nc2ccccc2s1)S(=O)(=O)c1ccc(Cl)cc1 | 36* | 5 | 5 | -3 | -7 | i
